Compound activity as filed in PubChem BioAssay.
JMJD2A Tudor inh: blocks the human JMJD2A Tudor domain. 390,000 tested, 4.4% active. AlphaScreen JMJD2A-Tudor / H3K4me3 peptide binding. AID 504339. Potency, µM (highest dose often 114 µM), inactives show at the highest dose activity change, negative = inhibition, usual class: inhibitors. O75164; also: % is scaled to controls: 0 for no effect and ±100 for the full control effect; nearly all actives have a fitted effect of over 50% in size
G9a block: G9a (human) methyltransferase inhibition; G9a H3K9 monomethylation, AlphaScreen, 2 h; Potency, µM (highest dose often 102 µM), for inactives: at the highest dose activity, negative = inhibition, most hits filed as inhibitors; Q96KQ7; 350,000 tested, 8.8% active; AID 504332; also: % is scaled to controls: 0 for no effect and ±100 for the full control effect; nearly all actives have a fitted effect of over 75% in size
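AlphaScreen detection with an anti-monomethyl H3K9 antibody quantified product after a 2 h room-temperature reaction containing 500 nM biotinylated H3K9 peptide, 20 µM SAM and 20 nM enzyme, which had been preincubated 15 min with compound.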
BAZ2B block: inhibitors of human BAZ2B bromodomain; Q9UIF8; AlphaScreen BAZ2B-H3K14Ac peptide displacement; Potency, µM (series often up to 114 µM), without a hit: top-dose activity change, negative = inhibition, most hits filed as inhibitors; 360,000 tested, 4.4% active; AID 504333; also: % is scaled to controls: 0 for no effect and ±100 for the full control effect; nearly all actives have a fitted effect of over 60% in size
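In this displacement format the biotinylated H3(5-23) peptide acetylated at Lys14 serves as ligand at 50 nM, with BAZ2B at 50 nM in PBS pH 7.4 containing 0.01% Tween-20. Donor and acceptor beads are 10 ug/mL final.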
HP1b binding inh: inhibitors of HP1-beta chromodomain binding to methylated histone tails | 390,000 tested, 0.56% active | Potency, µM (top dose mostly 114 µM), for the others: at the highest dose activity change, negative = inhibition, hits mostly inhibitors | AlphaScreen HP1-beta / biotin-H3K9me3 peptide binding | AID 540317; also: nearly all actives have a fitted effect of over 70% in size
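Compound inhibition of the preformed complex between 50 nM HP1-beta and 50 nM biotinylated H3K9me3 peptide was read by AlphaScreen. Buffer was PBS pH 7.4 with 0.01% Tween-20. Incubations ran 30 min at room temperature, with 10 ug/mL donor/acceptor beads.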
Sfp PPTase inh: inhibitors of Bacillus subtilis Sfp phosphopantetheinyl transferase. Q9F4F7. Biochemical Sfp PPTase activity, qHTS. Potency, µM, inactives show largest response in the series, negative = inhibition, hits mostly inhibitors. 310,000 tested, 3.5% active. AID 1490;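 also: the enzyme is Sfp with the accession as filed and its product quenches rhodamine fluorescence; 0% = enzyme reaction without inhibitor and -100% = no enzyme wells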
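Compounds were incubated with enzyme (final 15 nM) for 15 min at room temperature before substrate addition started the reaction. Fluorescence at 525 nm excitation, 598 nm emission was recorded immediately and after 30 minutes.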
L3MBTL1 inh: blocks human L3MBTL1 | Q9Y468 | AlphaScreen L3MBTL1–H3K9me1 peptide binding | Potency, µM (doses to about 57.1 µM), for the others: at the highest dose activity, negative = inhibition, most hits filed as inhibitors | 230,000 tested, 0.66% active | AID 485360; also: % is scaled to controls: 0 for no effect and ±100 for the full control effect; nearly all actives have a fitted effect of over 60% in size
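L3MBTL1 50 nM + b-AHA-H3(1-15)K9me1 75 nM, 30 min RT; compound added, 30 min RT; streptavidin donor/Ni-chelate acceptor beads 10 ug/mL each final, 30 min RT dark; AlphaScreen read.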
Numbers without * were called inactive; ? = inconclusive; · = no result shown; [ ] = remark or other dose. In the library only some 12% were active in any assay of this set; here they are far more common. Calls follow the shape of the dose curve; as a rule, active = well fitted curve in the direction sought with a large enough effect; inconclusive = small, poorly fitted or top-dose-only effect, or another doubt; inactive = no such curve, though single readings can be large; an effect the other way counts as inactive or inconclusive. Potency is read from the fitted curve at half-maximal effect.

SMILES | JMJD2A Tudor inh | G9a block | BAZ2B block | HP1b binding inh | Sfp PPTase inh | L3MBTL1 inh
Cc1ccccc1N=C/C=C1\N(C)c2ccccc2C1(C)C | -29% | ? | 7% | 3% | 8% | ·
Cc1ccccc1-n1ncc2c([N+](=O)[O-])cc([N+](=O)[O-])cc21 | 56µM* | ? | 32µM* | 40µM* | -10% | ?
NC(=O)NC(=O)CC1S/C(=N/N=C2/NC(=O)CS2)NC1=O (stereo not given) | 28µM* | 5µM* | 20µM* | 21% | -29% | -2%
Brc1ccc(C2=Nn3c(Cn4nnc5ccccc54)nnc3SC2)cc1 | -27% | · | -5% | ? | 28µM* | 2%
COc1cc(NC2c3ccccc3C(=O)N2Cc2ccccc2Cl)cc(OC)c1 (stereo not given) | -34% | -28% | -31% | 29% | -3% | -25%
CCOc1ccc(C2=NC(c3cccs3)=Nc3ccc(CC)cc3N2)cc1OCC | 25µM* | 10µM* | 10µM* | ? | · | ·
O=C(O)c1ccc(NC(=S)NC(=O)c2cncc(Br)c2)cc1 | -8% | 40µM* | ? | -1% | -25% | -7%
Cc1nnc2n(Cc3ccccc3)c(=O)c3c4c(sc3n12)CCCC4 | · | -3%[59 µM] | 2% | · | 10% | ·
CCOC(=O)N1CCN(CCC(=O)c2ccc(Cl)cc2)CC1 | -14% | ? | 22% | 18% | 50µM* | 7%[11.4 µM]
Cc1c(Cl)c(-c2n[nH]c(=S)n2-c2ccc(F)cc2)nn1C | 45µM* | ? | -5% | 27% | -10% | -3%
CCOc1ccc(-c2noc(CCC(=O)NCCc3ccccc3)n2)cc1OC | -3% | 2% | -5% | 15% | 5% | 7%
Cc1ccc(/C=N/n2c(C)nnc2C)s1 | -21%[57.1 µM] | ? | -4% | ? | 7% | 9%
Cc1noc(C)c1-c1cc(N(C)Cc2ccco2)ncn1 | · | -26%[0.501 µM] | · | · | 56µM* | ·
CN(C)c1ccc2c(c1)Sc1cc(N(C)C)ccc1N2C(=O)c1ccccc1 | 14µM* | 10µM* | 8.9µM* | 13µM* | -12% | ?
O=C(c1ccco1)N1CCN(c2ncnc3c(-c4ccc(Cl)cc4)nsc23)CC1 | -11% | -2% | -11% | 2% | ? | ·
COC(=O)c1ccc(NC(=O)CC2C(=O)N(c3cccc(C)c3)C(=O)N2C2CCCC2)cc1 (stereo not given) | 0% | 7.1µM* | -18% | 37% | · | ·
COc1cccc(/C=N/NC(=O)C(C)n2nnc3ccccc32)c1 (stereo not given) | 45µM* | 5%[59 µM] | 2% | 8% | -1% | 2%
O=C(Nc1cc2c3c(c1)C1CCCC1CN3CC1CCCC21)c1ccccc1 (stereo not given) | ? | 8.9µM* | 28µM* | ? | -16% | -4%
CCN(CC)C(=O)CSc1nc(N)c2c3c(sc2n1)CC(C)CC3 (stereo not given) | -27% | -51%[59 µM] | -35% | -1% | -17% | ·
COC(=O)c1cccc(Cn2c(Cl)c(/C=N/Nc3ccccc3C)sc2=O)c1 | ? | 10µM* | 35µM* | -13% | 56µM* | -22%
Cc1cccc(N2C(=NC(=O)c3ccccc3)SC3CS(=O)(=O)CC32)c1 (stereo not given) | -1% | · | -15% | 26% | -5% | ·
CCCCN1C(=O)c2[nH]nc(-c3ccccc3O)c2C1c1ccc(OCc2ccccc2)cc1 (stereo not given) | ? | -33%[59 µM] | ? | 17% | · | ·
COc1ccc(CN2CCC(C(=O)NCCc3ccc(OC)c(OC)c3)CC2)c(OC)c1 | -8% | -1% | 2% | 12% | 13% | ·
COc1ccc(CC(=O)Nc2sc3c(c2C(=O)Nc2ccc(C)cc2)CCCCC3)cc1 | 56µM* | 10µM* | 56µM* | 5% | · | ·
C/C1=C2/[N-]C(C(CC(N)=O)[C@@]2(C)CCC(=O)NCC(C)OP(=O)([O-])O[C@H]2[C@@H](O)[C@@H](n3cnc4cc(C)c(C)cc43)O[C@@H]2CO)[C@]2(C)N=C(/C(C)=C3N=C(/C=C4N=C1C(CCC(N)=O)C\4(C)C)[C@@H](CCC(N)=O)[C@]\3(C)CC(N)=O)[C@@H](CCC(N)=O)[C@]2(C)CC(N)=O.CC(=O)O.[Co] (stereo not given in full) | · | ? | · | · | -21% | ·
SMILES | JMJD2A Tudor inh | G9a block | BAZ2B block | HP1b binding inh | Sfp PPTase inh | L3MBTL1 inh
Cc1cc2c(s1)c1cnn(Cc3c(F)cccc3F)c(=O)c1n2C | -18% | · | · | · | · | ·
COc1ccc(CNc2cccnc2)c(OC)c1OC | -6% | · | · | 44% | · | ·
CC[C@H](C)[C@H](NC(=O)[C@@H](NC(=O)[C@@H](CC(=O)NO)Cc1ccccc1)[C@@H](C)CC)C(=O)O | · | · | · | · | -5% | ·
CCOc1ccc(N2CC(C(=O)NCCN3C(=O)S/C(=C/c4cccnc4)C3=O)CC2=O)cc1 (stereo not given) | -9% | 14µM* | 3% | 48% | · | 1%
COC1CCN(C(=O)C2CCC(=O)N(CCc3cccc(F)c3)C2)CC1 (stereo not given) | -4% | 1% | 2% | 23% | 18% | ·
CC(=O)Nc1cccc(NC(=O)CCc2ccccc2)c1 | -9% | ? | -31% | 5% | 5% | ·
CCOc1cc(/C=N/NC(=O)COc2ccc(C)cc2)ccc1OC(=O)c1cccs1 | -19% | -9% | -24% | 9% | 12% | -2%
CCn1c(CCNC(=O)c2ccc(Cl)cc2)n[nH]c1=S | 10µM* | ? | 5% | 21% | 6% | ·
O=C(NC(=O)N1CCCC1)c1csnn1 | -6% | 56µM* | 1% | 4% | 15% | ·
CS(=O)(=O)N(CC(=O)N1CCC(C(N)=O)CC1)Cc1ccc(Cl)c(Cl)c1 | 7% | · | -5% | 35% | 12% | 7%
C/C(CC(=O)NC1CCCCC1)=N\NC(=O)c1ccc(Br)cc1 | 1% | -19% | 2% | 37% | ? | ·
O=C1N/C(=C/c2ccc(N3CCOCC3)cc2)C(=O)N1Cc1ccc(F)cc1 | -6% | 11%[59 µM] | 1% | 16% | 10% | -3%
COc1ccc(CNc2ncc(-c3ccc(F)cc3)n2C)c2ccccc12 | 20µM* | 10µM* | 50µM* | ? | -22% | -13%
CCCCCCN1C=CC=C/C1=C/C=C(C#N)C#N | ? | 45µM* | 25µM* | -23% | ? | -18%
O=C(OCc1cc2ccccc2[nH]c1=O)c1ccccn1 | -3% | -4% | ? | 14% | 4% | 3%
CCOc1ccc(Nc2nc(N3CCCCC3)nc(N3CCCCC3)n2)cc1 | -11% | -2%[12.7 µM] | 5% | 11% | 4% | ·
CC(=O)NC(C(=O)c1ccccc1)C(=O)c1ccccc1 | 3% | 50µM* | -2% | 46% | 9% | 1%
CCCCCC(=O)Nc1ccc(-c2csc(N)n2)cc1 | -29% | 40µM* | ? | 25% | ? | ·
CC(=O)N1CCC(C(=O)OCc2ccccc2F)(c2ccccc2)CC1 | -1% | 10% | -17% | 21% | 5% | ·
Cc1cccc2cc(CN(Cc3ccccc3)Cc3nnnn3Cc3ccccc3)c(=O)[nH]c12 | -22%[57.1 µM] | · | · | 11%[57 µM] | · | ·
CCOc1cc2sc(N3CCC(C(=O)Nc4ccc(CC)cc4)CC3)nc2cc1Br | -17% | 5%[59 µM] | -11% | 17% | · | ·
CCc1ccc(/C=C/c2c[nH]c3ccccc23)[n+](CC)c1 | ? | 7.1µM* | 0% | 22% | -49% | 3%
Cc1ccc2nsnc2c1S(=O)(=O)Nc1cccc2nsnc12 | -23% | 45µM* | -38% | 15% | -9% | -30%
Cc1sc(-c2ccccn2)nc1OC(=O)c1ccc(F)cc1F | -7% | 10µM* | 79µM* | 30% | 16µM* | 33%
